Measurements published in PubChem BioAssay (NCI).
The panel holds about 83,000 compounds, 20% with a hit somewhere; the sample as a whole holds those more often.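 Assay: single dose, 48 h. Readout: percent growth (0 = no net growth; negative = cell death). Active: <10.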 Values without a mark were called inactive. Calls of active or inactive are those of the source.

Each compound was assayed on T-47D breast (assay: NCI-60 one-dose screen, 48 h (100 = growth as untreated, 0 = no growth, -100 = all killed)). Conditions: 10 µM unless noted.
`CC1(C)NCCC[C@]2(C)[C@H]3CC[C@@H]4[C@H]5[C@H](C(=O)/C=C/c6ccco6)CC[C@]5(CO)CC[C@@]4(C)[C@]3(C)CC[C@@H]12` was tested, and the growth was 75.7%. `CCCCCCNC(=O)Oc1ccc(/C(=C(\C)c2ccccc2)c2ccc(OCCCN(C)C)cc2)cc1` gave a growth of 46.2%. `Cc1ccc(-n2nc3c(c(C#N)c2=O)CC(c2ccccc2[N+](=O)[O-])C([N+](=O)[O-])=C3O)cc1` (stereo unspecified) gave a growth of 65.5%. Work on `CN1CCN(CCNc2nccc(-c3c(-c4cccc(O)c4)nc4sccn34)n2)S1(=O)=O` yielded a growth of 68.5%. For `NC(=NCCCOc1ccc(F)cc1)Nc1ccc(Cl)cc1`, the growth was 18.6%. In the case of `Cc1cc(Cl)nc(N(CCNc2ccnc3cc(Cl)ccc23)Cc2ccccn2)n1`, the growth is reported as -19.6% (active). For `COc1ccc(-c2cnc3c(-c4cccc5cnccc45)cnn3c2)cc1`, the growth was 22.8%. `CCOC(=O)c1cc(C#N)n2ccc3ccccc3c12` was tested, and the growth was 104%. `N#CC(C(=O)/C(=N/NC(=O)c1ccccc1O)C(C#N)c1ccccc1)c1ccccc1` (stereo unspecified) showed a growth of 24.9%. `N#C/C(=C\c1cccc(C#N)c1)c1ccccc1` was tested, and the growth was 78.7%. `Cc1nc2ccc(Cl)cn2c1-c1nnc(SCc2ccc([N+](=O)[O-])cc2)o1` was tested, and the growth was 79.8%. With `CCN(CC)CCn1c(=O)c2cc(OC)c(OC)cc2c2ccc3cc4c(cc3c21)OCO4` the growth was 39.1%. Work on `COc1ccc2nc(-c3ccc(-c4noc(-c5cc(OC)c(OC)c(OC)c5)n4)cc3)[nH]c2c1` yielded a growth of 83.8%. `CC(C)(C)[Si](C)(C)OC1[C@@H](O[Si](C)(C)C(C)(C)C)[C@@H](CNC(=O)NC(=O)CCl)O[C@H]1n1cnc2c(NC(=O)Nc3ccccc3)ncnc21` (stereo partly specified) was tested, and the growth was -45.7% (active). With `O=C1C=CC(=O)N1c1cccc(Cl)c1` the growth was 93.7%. For `O=C(O)c1ccc2c(c1)C(=O)N(Cc1ccccc1)C2=O`, the growth was 95.8%. `O=C(Cc1ccccc1)NNc1nc(Cl)nc(N2CCN(C(c3ccccc3)c3ccccc3)CC2)n1` showed a growth of 84.4%. For `O=C(/C=C/c1c(-c2ccc(Cl)cc2)nn(-c2ccccc2)c1C(F)(F)F)c1ccc(Cl)cc1`, the growth was 64.8%. `O=C1Nc2ccccc2/C1=C\c1c(-c2ccc(F)cc2)nc2ccccn12` showed a growth of 60.6%. Compound `COc1cc(C2C3=C(COC3=O)N(CCO)c3cc4c(cc32)CCC4)cc(OC)c1OC` (stereo unspecified) has a growth of 54.1%. For `CC(c1ccccc1)C(C(=O)c1ccccc1)c1ccccc1` (stereo unspecified), the growth was 91.5%. `C#Cc1cccc(NC(=O)Nc2cccc(NC(=O)CCl)c2)c1` was tested, and the growth was 27.8% [8.25 µM]. `COc1cc(-c2cc(-c3ccc(N(C)C)cc3)nc(N3CCOCC3)c2C#N)cc(OC)c1OC` gave a growth of 29.5%. In the case of `Cc1nc2sccn2c1-c1cn2ccsc2n1`, the growth is reported as -4.14% (active). In the case of `C=CCn1c(-c2ccc(-c3nc4ccc(C)cc4[nH]3)cc2)n[nH]c1=S`, the growth is reported as 97.5%. In the case of `COc1cc(CC(=O)n2ncc3ccc(N)cc32)cc(OC)c1OC`, the growth is reported as 76.2%. `COC(=O)C(CC=O)C(=O)C(=O)Nc1cccc(C(F)(F)F)c1` (stereo unspecified) was tested, and the growth was 77.4%. `CCNc1nc2ccc(Nc3ccnc4cc(Cl)ccc34)cc2[nH]1` was tested, and the growth was 100%. In the case of `Cc1cc2c(c(C)c1Cl)C(=O)/C(=C/c1ccc(O)c(O)c1)O2`, the growth is reported as 90.5%. For `O=C1/C=C/[C@@H](O)[C@@H]2C[C@@H](O)C[C@H]2/C=C/CCC[C@H](CCc2cccc3ccccc23)O1`, the growth was 1.52% (active). `COc1cc2c(cc1OC)C(=O)/C(=C/c1cc(C)c(O)c(C)c1)S2` was tested, and the growth was 42%. `Cc1ccc(-n2c3c(c(-c4ccccc4)c2-c2ccccc2)C2=NCCN2C=N3)cc1` showed a growth of 72.7%. `NS(=O)(=O)c1ccc(CCn2c(SCC(=O)c3ccc(Cl)cc3)nc3ccccc3c2=O)cc1` showed a growth of 95.3%. `COc1cc(NC(=O)CSc2nc3ccc(C)cc3c(=O)n2Cc2ccccc2)cc(OC)c1OC` showed a growth of 22.8%. `CN1[C@@H]2CC[C@H]1/C(=C\c1ccccc1)C(=O)/C2=C/c1ccccc1` showed a growth of 56%. With `Cc1ccc(C(=O)/C(=C/c2ccc([N+](=O)[O-])cc2)SCc2ccc(Cl)cc2)cc1` the growth was 65.2%. In the case of `CSc1nc2sc3cccc(Cl)c3n2c(=N)c1C#N`, the growth is reported as 83.9%. `Cc1c2cc[nH]c(=O)c2c(C)c2c1[nH]c1cc(OCCN3CCN(C)CC3)ccc12` showed a growth of 22.7%.

The compounds below were run on BT-549 breast in the same assay as above. Conditions: 10 µM unless noted.
For `CC1(C)NCCC[C@]2(C)[C@H]3CC[C@@H]4[C@H]5[C@H](C(=O)/C=C/c6ccco6)CC[C@]5(CO)CC[C@@]4(C)[C@]3(C)CC[C@@H]12`, the growth was 89.1%. For `CCCCCCNC(=O)Oc1ccc(/C(=C(\C)c2ccccc2)c2ccc(OCCCN(C)C)cc2)cc1`, the growth was 85.4%. In the case of `Cc1ccc(-n2nc3c(c(C#N)c2=O)CC(c2ccccc2[N+](=O)[O-])C([N+](=O)[O-])=C3O)cc1` (stereo unspecified), the growth is reported as 93.2%. Work on `CN1CCN(CCNc2nccc(-c3c(-c4cccc(O)c4)nc4sccn34)n2)S1(=O)=O` yielded a growth of 52.3%. `NC(=NCCCOc1ccc(F)cc1)Nc1ccc(Cl)cc1` was tested, and the growth was 52.8%. `Cc1cc(Cl)nc(N(CCNc2ccnc3cc(Cl)ccc23)Cc2ccccn2)n1` gave a growth of 75.4%. `COc1ccc(-c2cnc3c(-c4cccc5cnccc45)cnn3c2)cc1` gave a growth of 50.1%. Compound `CCOC(=O)c1cc(C#N)n2ccc3ccccc3c12` has a growth of 113%. With `N#CC(C(=O)/C(=N/NC(=O)c1ccccc1O)C(C#N)c1ccccc1)c1ccccc1` (stereo unspecified) the growth was 44.2%. For `N#C/C(=C\c1cccc(C#N)c1)c1ccccc1`, the growth was 102%. For `Cc1nc2ccc(Cl)cn2c1-c1nnc(SCc2ccc([N+](=O)[O-])cc2)o1`, the growth was 12.9%. In the case of `CCN(CC)CCn1c(=O)c2cc(OC)c(OC)cc2c2ccc3cc4c(cc3c21)OCO4`, the growth is reported as 26.2%. Work on `COc1ccc2nc(-c3ccc(-c4noc(-c5cc(OC)c(OC)c(OC)c5)n4)cc3)[nH]c2c1` yielded a growth of 26.8%. With `CC(C)(C)[Si](C)(C)OC1[C@@H](O[Si](C)(C)C(C)(C)C)[C@@H](CNC(=O)NC(=O)CCl)O[C@H]1n1cnc2c(NC(=O)Nc3ccccc3)ncnc21` (stereo partly specified) the growth was -85.9% (active). `O=C1C=CC(=O)N1c1cccc(Cl)c1` showed a growth of 108%. For `O=C(O)c1ccc2c(c1)C(=O)N(Cc1ccccc1)C2=O`, the growth was 98.6%. Compound `O=C(Cc1ccccc1)NNc1nc(Cl)nc(N2CCN(C(c3ccccc3)c3ccccc3)CC2)n1` has a growth of 99.3%. Work on `O=C(/C=C/c1c(-c2ccc(Cl)cc2)nn(-c2ccccc2)c1C(F)(F)F)c1ccc(Cl)cc1` yielded a growth of 97.4%. Work on `O=C1Nc2ccccc2/C1=C\c1c(-c2ccc(F)cc2)nc2ccccn12` yielded a growth of 69.6%. `COc1cc(C2C3=C(COC3=O)N(CCO)c3cc4c(cc32)CCC4)cc(OC)c1OC` (stereo unspecified) was tested, and the growth was -9.83% (active). Compound `CC(c1ccccc1)C(C(=O)c1ccccc1)c1ccccc1` (stereo unspecified) has a growth of 101%. In the case of `C#Cc1cccc(NC(=O)Nc2cccc(NC(=O)CCl)c2)c1`, the growth is reported as -15.1% [8.25 µM] (active). For `COc1cc(-c2cc(-c3ccc(N(C)C)cc3)nc(N3CCOCC3)c2C#N)cc(OC)c1OC`, the growth was 47.2%. In the case of `Cc1nc2sccn2c1-c1cn2ccsc2n1`, the growth is reported as 80.2%. For `C=CCn1c(-c2ccc(-c3nc4ccc(C)cc4[nH]3)cc2)n[nH]c1=S`, the growth was 100%. With `COc1cc(CC(=O)n2ncc3ccc(N)cc32)cc(OC)c1OC` the growth was 91.3%. For `COC(=O)C(CC=O)C(=O)C(=O)Nc1cccc(C(F)(F)F)c1` (stereo unspecified), the growth was 101%. `CCNc1nc2ccc(Nc3ccnc4cc(Cl)ccc34)cc2[nH]1` showed a growth of 86.8%. In the case of `Cc1cc2c(c(C)c1Cl)C(=O)/C(=C/c1ccc(O)c(O)c1)O2`, the growth is reported as 104%. Compound `O=C1/C=C/[C@@H](O)[C@@H]2C[C@@H](O)C[C@H]2/C=C/CCC[C@H](CCc2cccc3ccccc23)O1` has a growth of 13.5%. Compound `COc1cc2c(cc1OC)C(=O)/C(=C/c1cc(C)c(O)c(C)c1)S2` has a growth of 36.9%. For `Cc1ccc(-n2c3c(c(-c4ccccc4)c2-c2ccccc2)C2=NCCN2C=N3)cc1`, the growth was 107%. Compound `NS(=O)(=O)c1ccc(CCn2c(SCC(=O)c3ccc(Cl)cc3)nc3ccccc3c2=O)cc1` has a growth of 99%. With `COc1cc(NC(=O)CSc2nc3ccc(C)cc3c(=O)n2Cc2ccccc2)cc(OC)c1OC` the growth was 53.3%. `CN1[C@@H]2CC[C@H]1/C(=C\c1ccccc1)C(=O)/C2=C/c1ccccc1` showed a growth of 35%. `Cc1ccc(C(=O)/C(=C/c2ccc([N+](=O)[O-])cc2)SCc2ccc(Cl)cc2)cc1` showed a growth of 88.9%. Compound `CSc1nc2sc3cccc(Cl)c3n2c(=N)c1C#N` has a growth of 96.7%. `Cc1c2cc[nH]c(=O)c2c(C)c2c1[nH]c1cc(OCCN3CCN(C)CC3)ccc12` gave a growth of 33.3%.
